# TDP1 cell noCPT – qHTS for Inhibitors of human tyrosyl-DNA phosphodiesterase 1 (TDP1): qHTS in cells in absence of CPT | DT40 Tdp1-/- hTDP1 cells, no CPT, ATP luminescence, 48 h | Potency, µM (series often up to 46.2 µM), without a hit: at the highest dose activity change, negative = growth inhibition, most hits filed as inhibitors | 420,000 tested, 15% active | AID 686978, 2013; further: potency means the concentration at half of the fitted maximal effect; nearly all actives have a fitted effect of over 55% in size
#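 Seeded 400 DT40-hTDP1 cells/well (vehicle DMSO, no 20 nM CPT); pinned compounds; ≥48 hr at 37 °C; CellTiter-Glo luminescence as viability measure.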
# HT1080-NT tox – qHTS for induction of synthetic lethality in tumor cells producing 2HG: qHTS for the HT-1080-NT fibrosarcoma cell line; HT-1080-NT fibrosarcoma viability, CellTiter-Glo ATP luminescence, 48 h; Potency, µM (series often up to 46.1 µM), for the others: at the highest dose activity, negative = less viability, usual class: cytotoxic; 360,000 tested, 1.6% active;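 further: NT is the 2HG producing partner of a matched IDH1 knockdown line; potency means the concentration at half of the fitted maximal effect; 0% = DMSO-treated cells and -100% = media-only wells without cells; nearly all actives have a fitted effect of over 55% in size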
#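 Compounds were tested in concentration-response format on HT-1080-NT cells for 48 hours at 37 degrees C. Cell viability came from CellTiter-Glo luminescence; curves were classified by r2, response magnitude and activity.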
# HT1080 IDH1KD tx – qHTS for induction of synthetic lethality in tumor cells producing 2HG: qHTS for the HT-1080-IDH1KD cell line; HT-1080 IDH1 knockdown viability, ATP luminescence, 48 h; Potency, µM (doses to about 46.1 µM), for inactives: at the top dose activity, negative = toxicity, hits mostly cytotoxic; 360,000 tested, 2% active; AID 686971, 2013;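 further: potency means the concentration at half of the fitted maximal effect; 0% = DMSO wells and -100% = cell-free medium wells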
#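 Viability of IDH1-knockdown HT-1080 fibrosarcoma cells was assessed by CellTiter-Glo after 48 h at 37 °C with titrated compound; concentration-effect curves were classified by fit quality and response size.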
# TDP1 cell CPT – qHTS for Inhibitors of human tyrosyl-DNA phosphodiesterase 1 (TDP1): qHTS in cells in presence of CPT; chicken DT40 Tdp1-/-;hTDP1 cells + 20 nM CPT, ATP luminescence, 48 h; Potency, µM (series often up to 46.2 µM), without a hit: top-dose activity change, negative = growth inhibition, actives largely listed as inhibitors; 420,000 tested, 12% active; AID 686979, 2013; further: potency means the concentration at half of the fitted maximal effect; nearly all actives have a fitted effect of over 55% in size
#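 Chicken DT40 Tdp1-/- cells complemented with human TDP1, 400 cells/well, exposed to compounds plus 20 nM camptothecin for at least 48 h at 37 C; viability read as ATP content by CellTiter-Glo luminescence.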
# IL1B secr inh – qHTS for Inhibitors of Inflammasome Signaling: IL-1-beta AlphaLISA Primary Screen; THP-1 LPS/ATP IL-1B secretion, AlphaLISA, 16 h; hits give low values; activity change, % at 57.5 µM; 360,000 tested, 4.7% active; AID 743279, 2014; in the data active means activity change below about -50%; inconclusive means mostly about -30% to -49%
#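 Secreted IL-1B measured by AlphaLISA bead assay after 16 h compound exposure of THP-1 cells; compounds (final up to 57.5 uM) added 1 h before LPS (250 ng/mL) and ATP (1.25 mM) stimulation; lower signal means less secretion.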
# An asterisk follows results filed as active; i = inactive; ? = inconclusive; · = no result shown; [ ] = remark or other dose. Most compounds without a hit are left out; they make up all but 19% or so of the library. Unless noted, the call rests on the fitted dose curve; in most records, active means well fitted curve in the direction sought with a large enough effect; inconclusive means small, poorly fitted or top-dose-only effect, or another doubt; inactive means no such curve, though single readings can be large; an effect the other way counts as inactive or inconclusive. Unless noted, on the % scale 0 is the no-effect control and ±100 the full control effect.
SMILES,TDP1 cell noCPT,HT1080-NT tox,HT1080 IDH1KD tx,TDP1 cell CPT,IL1B secr inh
Cc1ccc(S(=O)(=O)NCCc2nnc3ccc(SCc4ccc(F)cc4)nn23)cc1,18µM*,·,·,16µM*,·
COc1ccc(Nc2c(CCc3ccccc3)nc3nc(C)cc(C)n23)cc1,13µM*,?,?,18µM*,-8
COC(=O)CNC(c1ccccc1)c1cc(Br)ccc1N (centres undefined),?,-6%,4%,-20%,30
O=C(Nc1ccc2ncccc2c1)c1cccc(Br)c1,-22%,12%,9%,?,-5
Nn1c(SCc2ccccn2)nncc1=O,-10%,0%,25%,5%,-5
COCCN1C2=C(C(=O)CC(C)(C)C2)C(c2ccc(OC)c(OC)c2)C2=C1CC(C)(C)CC2=O,7%,7%,3%,-5%,-1
Cc1ccc2c(c1)c1c3n2CCN(C(=O)c2cccc(C(F)(F)F)c2)C3CCC1 (centres undefined),23µM*,·,·,?,·
COc1ccc(C(=O)N2CCC(c3nc4ccccc4s3)CC2)cc1Cl,10µM*,·,·,26µM*,·
O=C(CP(=O)(c1ccccc1)c1ccccc1)N/N=C/c1cc(Br)cc(Br)c1O,15µM*,-10%,?,15µM*,65
CCOc1nc(N=C(N)N)nc2c(C)cccc12,23µM*,-14%,-20%,16µM*,-12
CSc1nccc(-c2sc(SC)c(C#N)c2-c2ccccc2)n1,?,-8%,-20%,-6%,155
Cc1cccc(CSc2nc3cc(C(=O)NC4CCCC4)ccc3c(=O)n2Cc2ccccc2)c1,-22%,·,·,-20%,·
Cc1ccc2ccccc2c1C(O)c1ncc(-c2ccc(Cl)cc2)[nH]1 (centres undefined),8.2µM*,?,?,?,13
N#CC1=C(N)N(c2ccccc2)C(c2cccc([N+](=O)[O-])c2)C1(C#N)C#N (centres undefined),16µM*,-1%,-3%,?,-21
Cc1ccc(S(=O)(=O)N2CCOCC2)cc1NC(=O)CNc1ccccc1N1CCCC1=O,-8%,12%,7%,-14%,7
O=C(Nc1nc2c(s1)CN(Cc1ccccc1)CC2)c1c(F)cccc1F,?,-9%,6%,-29%,?
Cc1cccc(OCC(=O)Nc2c(C)ccc3nsnc23)c1C,?,·,·,15µM*,·
Cc1cc2ccccn2c1C(C[N+](=O)[O-])c1ccc(N(C)C)cc1 (centres undefined),?,-1%,-23%,16µM*,7
COCCCNC(=O)/C=C1\Sc2ccccc2N(Cc2ccccc2F)C1=O,?,-5%,-12%,?,-13
O=C1C=CC(c2c[nH]c3ccccc23)CC1 (centres undefined),16µM*,?,?,?,-108*
CCCCCCOc1ccc(/C(N)=N/O)cc1,21µM*,0%,-5%,16µM*,0
CCOc1ccc(NC(=O)COc2ccc(C(=O)NCc3cccnc3)cc2OC)cc1,?,1%,4%,?,5
Cc1ccc(-n2c(C)cc(C3N=C(N)Nc4nc5ccccc5n43)c2C)c(C)c1 (centres undefined),23µM*,?,20µM*,21µM*,?
CCOc1ccc(OCC)c(NC(=O)CSc2nnc(C3CC3)n2CC)c1,?,-1%,-2%,-20%,-15
S=C(Nc1ccccc1)Nc1nc2ccccc2n1CCOc1ccccc1,16µM*,?,?,18µM*,-106*
SMILES,TDP1 cell noCPT,HT1080-NT tox,HT1080 IDH1KD tx,TDP1 cell CPT,IL1B secr inh
COc1cccc(Cn2c(=O)c(C)nc3cnc(OCc4ccccc4)nc32)c1,18µM*,·,·,-23%,·
CCC[C@@H]1CCCO[C@@](C(=O)NCCN2CCOCC2)(C(F)(F)F)C1,3%,18%,12%,-6%,-4
COc1ccc(/C=C/C(=O)Nc2cc(C)nn2-c2nc3ccccc3n2Cc2cccc([N+](=O)[O-])c2)cc1,-6%,2%,1%,-24%,8
Cc1cccc(NC(=O)c2ccc3c(c2)CCN3S(C)(=O)=O)c1,-1%,-4%,5%,-19%,-64*
O=c1oc2c(CN3CCCCC3)c(O)ccc2cc1-c1nc2ccccc2[nH]1,12%,14%,17%,7%,52
CCN(CC1CCCO1)C(=O)c1cc(COc2ccccc2SC)on1 (centres undefined),21µM*,-6%,-3%,16µM*,i
O=C1Nc2ccccc2C12OCC1(CO2)COC2(OC1)C(=O)Nc1ccccc12 (centres undefined),-29%,-24%,-23%,-22%,-13
Cc1cccc(OCCC(=O)Nc2ccc(F)c(Cl)c2)c1,-7%,-3%,0%,0%,-84*
CCn1c(/C=C2\C(=O)N(C)c3ccccc32)nc2ccccc2c1=O,?,-3%,-2%,?,1
COc1ccc(NC(=S)N(CCCN2CCCC2)Cc2cccn2Cc2ccc(Cl)cc2)cc1Cl,21µM*,?,?,15µM*,-52*
COc1ccccc1-c1ccnc(-n2ncc(C(=O)NC(c3cccnc3)C(F)(F)F)c2C)n1 (centres undefined),?,·,·,-5%[9.04 µM],·
CCCCN(C(=O)C1CC(=O)N(Cc2ccc(C)cc2)C1)c1c(N)n(CC(C)C)c(=O)[nH]c1=O (centres undefined),-8%,16%,16%,0%,i
COc1cccc(NC(=O)C2CCCN(S(=O)(=O)c3cn(C(C)C)cn3)C2)c1 (centres undefined),-27%,·,·,-15%,·
COC(=O)C1CC2=C(CCCC2=O)N(Cc2ccccc2)C1=O (centres undefined),1%,1%,4%,?,0
N#C/C(=C\c1cccnc1)C(=O)NC1CCCCC1,23µM*,8%,6%,?,-78*

# Source: PubChem BioAssay (National Center for Advancing Translational Sciences (NCATS))
